The results in this text go back to PubChem BioAssay (Tox21).

Inconclusive results are not listed. A number with no mark means an inactive call. The source made the active and inactive calls. Calls come from the whole dose curve; as a rule, active = well fitted cell-killing curve with a large enough effect in the repeat runs; inconclusive = weak or mixed curves; inactive = flat fitted curve, though single readings scatter.
% is set by controls: 0 for no effect and ±100 for the full control effect; potency is the fitted concentration of half-maximal effect.

This assay in a line: qHTS assay to identify small molecule antagonists of the estrogen related receptor (ERR) signaling pathway from Tox21 library - cell viability counter screen (AID 1224834). Note: nearly all actives have a fitted effect of over 30% in size. The note with it: ERR reporter cells viability, CellTiter-Fluor, 17.5 h; series mostly up to 92.4 µM; viability change, negative = cytotoxic: at the top concentration. The text has this:
National Center for Advancing Translational Sciences [NCATS]
NIH Chemical Genomics Center [NCGC]
U.S. Environmental Protection Agency [EPA]
National Institutes of Environmental Health Sciences [NIEHS]
National Toxicology Program [NTP]
U.S. Food and Drug Administration [FDA]
Estrogen related receptors (ERRs), the first orphan nuclear receptors discovered, play an important role in the control of cellular energy metabolism. ERRs are required for high-energy production in response to the environmental challenges. ERR-alpha was also identified as an adverse marker for breast cancer progression; ERR-alpha-positive tumors have a poor prognosis. To screen and to identify environmental compounds that perturb the ERR signaling pathways could provide valuable information for potential therapeutic or preventive measures in the treatment of metabolic disease. To differentiate true ERR antagonists or agonist from cytotoxic substances, the assay is multiplexed with cell viability assay.
Tox21 Assay Protocol Summary:
The ERR cells were dispensed at 2,000 cells/5 ul/well in 1536-well white plates using a Multidrop dispenser. After the assay plates were incubated at a 37 C/5% CO2 incubator for 6 hours, 23 nL of compounds dissolved in DMSO, positive and negative controls or DMSO only was transferred to the assay plate by a pin tool. The plates were incubated at 37 C for 17.5 hours. 1 ul/well of CellTiter-Fluor reagent was added into the assay plates using a Flying Reagent Dispenser. After 30-minute incubation at 37 C/5% CO2, the fluorescence intensity in the plates was measured using a ViewLux plate reader.
For orientation: qHTS replaces the single test concentration by a dilution series.
As for `CN(C)C(=O)C1(N2CCCCC2)CCN(CC[C@@]2(c3ccc(Cl)c(Cl)c3)CN(C(=O)c3ccccc3)CCO2)CC1`, the Potency was 50.9 µM (active).

On to `CCc1cc(SCc2sc(-c3ccc(C(F)(F)F)cc3)nc2CN2CCN(c3ccc(OC)cc3)CC2)ccc1OCC(=O)O`, for which the Potency is 34.4 µM (active).

Take `ON=C1CCCC1`: the Potency was 25.2 µM (active).

For the molecule `CC(C)(C)c1ccc(C(=O)O)cc1`, the “viability change, negative = cytotoxic” value was -1.25%.

With `CCCCCCCCCCCCCCCC[N+](C)(C)CCN(Cc1ccc(OC)cc1)c1ncccn1`, the Potency was 29.8 µM (active).

For the molecule `[O-][n+]1ccccc1SSc1cccc[n+]1[O-]`, the Potency was 0.366 µM (active).

`O=[N+]([O-])c1ccccc1Nc1ccccc1`: the “viability change, negative = cytotoxic” value was -11.8%.

Take `O=C(NO)C1(NS(=O)(=O)c2ccc(Oc3ccc(F)cc3)cc2)CCOCC1`: the “viability change, negative = cytotoxic” value was -7.73%.

For `CCOC(=O)O[C@]1(C(=O)OCCl)CC[C@H]2[C@@H]3CCC4=CC(=O)C=C[C@]4(C)[C@H]3[C@@H](O)C[C@@]21C`, the “viability change, negative = cytotoxic” value was 2.08% [at 42.5 µM].

With `COc1cc(/C=C/C(=O)O[C@H]2CC[C@]34C[C@]35CC[C@]3(C)[C@@H]([C@H](C)CCC=C(C)C)CC[C@@]3(C)[C@@H]5CC[C@H]4C2(C)C)ccc1O`, the “viability change, negative = cytotoxic” value was -15.1% [at 42.5 µM].

On to `Cc1cc(N)c(S(=O)(=O)O)cc1Cl`, for which the “viability change, negative = cytotoxic” value is -1.17%.

Turning to `NC(=NCCCCCCN=C(N)/N=C(\N)Nc1ccc(Cl)cc1)/N=C(\N)Nc1ccc(Cl)cc1`, the Potency was 54.2 µM (active) [middle of 4 runs].

In the case of `NC(=O)C1(N2CCCCC2)CCN(CCCN2c3ccccc3CCc3ccc(Cl)cc32)CC1`, the Potency is 29.8 µM (active).

As for `Oc1cc2ccccc2c2ccccc12`, the Potency was 8.63 µM (active).

`O=CC=C(c1ccccc1)c1ccccc1`: the Potency was 27.5 µM (active).

For the molecule `N#CC1(c2ccc(F)cc2)CCC(=O)CC1`, the “viability change, negative = cytotoxic” value was 0.533% [at 42.5 µM].

Consider `CN(C)CCCOC1(Cc2ccccc2)CCCCCC1`, for which the “viability change, negative = cytotoxic” value is -4.11% [at 42.5 µM].

Consider `O=C(N/N=C/c1ccccc1O)c1ccncc1`, for which the Potency was 9.44 µM (active).

As to `NC(=O)CC[C@@H]1NC(=O)[C@H](Cc2ccccc2)NC(=O)[C@H](Cc2ccc(O)cc2)NC(=O)CCSSC[C@@H](C(=O)N2CCC[C@H]2C(=O)N[C@@H](CCCN=C(N)N)C(=O)NCC(N)=O)NC(=O)[C@H](CC(N)=O)NC1=O`, the “viability change, negative = cytotoxic” value was 8.03% [at 42.5 µM].

`CCCC/C=C/CCCCO`: the “viability change, negative = cytotoxic” value was 9.31%.

On to `CC(=O)SC[C@@H](Cc1ccccc1)C(=O)NCC(=O)OCc1ccccc1`, for which the “viability change, negative = cytotoxic” value is -1.89% [at 42.5 µM].

For `Cc1ccc2oc(CN(Cc3ccccc3)C(=O)Nc3c(F)cc(F)cc3F)c(-c3ccc(Cl)cc3)c2c1`, the “viability change, negative = cytotoxic” value is -0.638%.

Regarding `O=C(Nc1cccc(Cl)c1)OCC#CCCl`, the Potency was 54.5 µM (active).

As to `N=C1C=CC(=C(c2ccc(N)cc2)c2ccc(N)cc2)C=C1`, the Potency was 21.7 µM (active).

Regarding `CC(=O)S[C@@H]1CC2=CC(=O)CC[C@]2(C)[C@H]2CC[C@@]3(C)[C@@H](CC[C@@]34CCC(=O)O4)[C@H]12`, the “viability change, negative = cytotoxic” value was -8.94%.

For the molecule `CC(C)(C)c1ccc(C(=O)CCCN2CCC(OC(c3ccccc3)c3ccccc3)CC2)cc1`, the Potency is 23.7 µM (active).

On to `CCCCCCCCNC(C)C(O)c1ccc(SC(C)C)cc1` (stereo not given), for which the Potency is 26.6 µM (active).

As to `CCN(CC)CCCC(C)Nc1c2ccc(Cl)cc2nc2ccc(OC)cc12` (stereo not given), the Potency was 5.96 µM (active).

In the case of `Cc1cccc(N(C)C(=S)Oc2ccc3c(c2)C2CCC3C2)c1` (stereo not given), the “viability change, negative = cytotoxic” value was -6.58% [at 42.5 µM].

On to `NNc1nc(-c2ccc(N)cc2)cs1`, for which the Potency is 54.5 µM (active).

With `O=c1[nH]sc2cc(Cl)ccc12`, the “viability change, negative = cytotoxic” value was -19.8% [at 42.5 µM].

For the molecule `CO[Si](CCCNc1ccccc1)(OC)OC`, the “viability change, negative = cytotoxic” value was 5.35%.

Take `CCCCCCCCCCC=O`: the “viability change, negative = cytotoxic” value is 2.31%.

`CCCCCCCCCCCCCCCCCC[N+](C)(C)C`: the Potency was 61.3 µM (active).

For `CNC(=O)c1ccccc1`, the “viability change, negative = cytotoxic” value is -3.13%.

Consider `c1ccc(CSCc2ccccc2)cc1`, for which the “viability change, negative = cytotoxic” value is 1.18%.

`O=C(Nc1ccc(Oc2ccc(Cl)cc2)c(Cl)c1)c1cc(I)cc(I)c1O`: the “viability change, negative = cytotoxic” value is -12.4% [at 42.5 µM].

In the case of `CCCCC(CC)CN=C(N)NC(N)=NCCCCCCN=C(N)NC(N)=NCC(CC)CCCC` (stereo not given), the Potency is 11.9 µM (active).

Consider `CC(=O)N1CCN(c2ccc(OC[C@H]3CO[C@](Cn4ccnc4)(c4ccc(Cl)cc4Cl)O3)cc2)CC1`, for which the Potency was 27.3 µM (active).

Turning to `CCN(CC)CCNC(=O)c1c(C)[nH]c(/C=C2\C(=O)Nc3ccc(F)cc32)c1C`, the Potency was 10.6 µM (active).
